# Bioassay records deposited in PubChem BioAssay by National Center for Advancing Translational Sciences (NCATS).
# A selection: hits, their analogues and other compounds. The true share with any hit is near 9.3%.
# FMDV inh – blocks foot and mouth disease virus. FMDV antiviral cell-based qHTS. Potency, µM (highest dose often 57.9 µM), for inactives: at the highest dose activity change, negative = inhibition, hits mostly inhibitors. 410,000 compounds, 1.2% hits. AID 1159524; calls by dose curve; tested in HEK293T cells; further: read-out not given here; potency means the concentration at half of the fitted maximal effect; nearly all actives have a fitted effect of over 45% in size
# Sm TGR block – inhibitors of Schistosoma mansoni thioredoxin glutathione reductase | Q962Y6 | purified TGR, DTNB reduction, TNB absorbance 405 nm | Potency, µM (top dose mostly 114 µM), without a hit: at the top dose activity change, negative = inhibition, actives largely listed as inhibitors | 360,000 compounds, 3% hits | AID 485364; further: potency means the concentration at half of the fitted maximal effect; nearly all actives have a fitted effect of over 60% in size
#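 First, TGR (20 nM dispensed) and NADPH were mixed with compound. Second, a 15 min room-temperature incubation followed. Third, further NADPH and then DTNB were added to start the reaction. Finally, TNB absorbance was monitored kinetically.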
# Vaccinia mCherry – vaccinia inhibition (mCherry reporter); Vaccinia virus mCherry reporter infection, fluorescence; Potency, µM (highest dose often 36.5 µM), for the others: top-dose activity change, negative = inhibition, hits mostly inhibitors; 310,000 compounds, 0.63% hits; calls by dose curve; tested in A549 cells; further: potency means the concentration at half of the fitted maximal effect; nearly all actives have a fitted effect of over 35% in size
# HCV inhibitor – HCV inhibition; Huh7.5.1 HCVcc-Cre infection, luciferase reporter, 44 h; Potency, µM (titrated, usually from 41.8 µM), inactives show top-dose activity change, negative = inhibition, actives largely listed as inhibitors; 340,000 compounds, 3.4% hits; AID 651820; further: potency means the concentration at half of the fitted maximal effect
#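 Reporter virus HCVcc-Cre (~0.5 moi) infects cells exposed to compound; seeding density 1,000 cells/well with 4 h settling beforehand. Luminescence, 15 sec read, taken 44 h post-infection following a 15 min RT substrate incubation.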
# Vaccinia Venus – vaccinia inhibition (Venus reporter) | 330,000 compounds, 0.46% hits | AID 720580 | Vaccinia virus Venus reporter expression, fluorescence | Potency, µM (series often up to 36.5 µM), for the others: at the highest dose activity change, negative = inhibition, actives largely listed as inhibitors; calls by dose curve; tested in A549 cells; further: potency means the concentration at half of the fitted maximal effect; nearly all actives have a fitted effect of over 30% in size
# HCMV inh – inhibitors of human cytomegalovirus. 410,000 compounds, 4.5% hits. activity change, negative = inhibition, % at 57.5 µM. AID 1259415. HFF cells, HCMV-luciferase reporter, 72 h; stronger effect = lower value; in the data active means activity change below about -60%; inconclusive means no clear call, values can overlap the other calls; inactive means above about -39%
#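 Screen run at 2 compound doses on HFFs infected with reporter HCMV, MOI 1 PFU/cell. Luciferase activity from cell lysates at 72 h post infection gave inhibition relative to buffer-only and Salinomycin wells.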
# Numbers without * were called inactive; i = inactive; ? = inconclusive; · = no result given; ! = not active in a repeat; [ ] = another dose, or the depositor's remark. Unless noted, the call rests on the fitted dose curve; in most records, active means well fitted curve in the direction sought with a large enough effect; inconclusive means small, poorly fitted or top-dose-only effect, or another doubt; inactive means no such curve, though single readings can be large; an effect the other way counts as inactive or inconclusive. On the % scale 0 is the no-effect control and ±100 the full control effect.
SMILES,FMDV inh,Sm TGR block,Vaccinia mCherry,HCV inhibitor,Vaccinia Venus,HCMV inh
CC1CC(C)CN(C(=O)c2ccc3c(=O)n(Cc4ccc5c(c4)OCO5)c(=S)[nH]c3c2)C1 (configuration not stated),-26%,0%,·,-9%,·,-81*
O=C(C1CCN(c2ncnc3c2nc2n3CCCCC2)CC1)N1CCN(c2ccccc2F)CC1,?,-2%,i,5%,-18%,-64*!
Cc1cccn2c(=O)c3cc(C(=O)NC4CCCC4)c(=N)n(CCc4ccccc4)c3nc12,-27%,-9%,-12%,-1%,6%,-11
O=C(O)/C=C\C(=O)Nc1ccccc1C#Cc1ccc(Br)cc1,14%,45µM*,·,4.5µM*,·,16
O=C1C(NS(=O)(=O)c2ccccc2)=C(N2CCN(c3ccc(F)cc3)CC2)C(=O)c2ccccc21,-15%,?,0.32µM*,-9%,?,-40
Cc1nn(CCC(=O)NCc2ccc(N(C)C)cc2)c(=O)c2nn(-c3ccccc3)c(C)c12,-17%,-8%,-12%,-9%,-6%,-63*!
O=C(Nc1ccc(Oc2cccc(C(F)(F)F)c2)nc1)c1ccccc1,?,3%,-12%,?,-20%,-30
CC1CCN(C(=O)CSc2nnc3c(n2)[nH]c2ccccc23)CC1,?,4%,-17%,?,-6%,?
Cc1ccc(/C(O)=C2/C(=O)C(=O)N(CCN3CCOCC3)C2c2cccnc2)cc1 (configuration not stated),-21%,-19%,·,5%,·,10
c1ccc(COC2CCCN(Cc3nc(-c4cnccn4)no3)C2)nc1 (configuration not stated),-11%,?,·,-7%,·,-3
COc1cc2c(cc1OC)[C@@H]1N(C)c3ccccc3[C@@]13CCN(S(=O)(=O)C(F)(F)F)C3=C2,·,·,·,·,·,13
CCC1(O)CC2CN(CCc3c([nH]c4ccccc34)C(C(=O)OC)(c3cc4c(cc3OC)N(C=O)C3C(O)(C(=O)OC)C(OC(C)=O)C5(CC)C=CCN6CCC43C65)C2)C1 (configuration not stated),-1%,·,?,0%,?,-88*
CC(C)CCNC(=O)C1CC(c2ccccc2[N+](=O)[O-])=NO1 (configuration not stated),43%,·,-5%,-15%,-11%,56
COc1ccc(-n2c(-c3ccc(Br)cc3)nc(=S)c3c2CCCC3)cc1,-26%,?,-7%,4%,-1%,-25
CCCCCOC(=O)C1=C(C)NC(=O)NC1c1ccc2c(c1)OCO2 (configuration not stated),?,4%,-7%,7%,-14%,-36
COc1ccccc1NC(=S)NN=C(C)c1ccccn1,1%,·,?,?,?,-102*
CCOc1ccc(N(CC(=O)NCc2ccc(OC)cc2)C(=O)CCC(=O)Nc2nccs2)cc1,16%,0%,-1%,?,-11%,-5
c1ccc(N2CCN(Cc3nnnn3C3CCCCC3)CC2)cc1,·,8%,-15%,17%,-20%,30
Cc1ccc(-n2ncc3c2CCCC3NC(=O)c2ccccc2N2CCOCC2)cc1C (configuration not stated),-30%,0%,-8%,-27%,-21%,-21
C[C@@H]1CN([C@@H](C)CO)C(=O)CCCn2nncc2CO[C@@H]1CN(C)S(=O)(=O)c1ccc2c(c1)OCCCO2,-6%,·,-1%,·,-5%,2
CC(C)(C)OC(=O)N1CCN(C(=O)Cn2cc(CCO)nn2)CC1,-2%,4%,-14%,10%,-5%,64
Cn1c(=O)c(C#N)c(-c2ccc(F)cc2)c2cc(C(=O)c3cc(Cl)cc(Cl)c3O)cnc21,?,-3%,·,11µM*,·,-61*
Cc1cnc(=O)[nH]c1SCc1cccc([N+](=O)[O-])c1,-10%,-7%,·,-6%,·,0
O=S(=O)(Nc1ccc(O)c2ncccc12)c1ccccc1F,51%,·,·,·,·,27
Cc1ccc(S(=O)(=O)Nc2ccc(NC(=O)CN3CCCCC3)c(Cl)c2)cc1,-7%,-22%,·,-9%,·,-102*
SMILES,FMDV inh,Sm TGR block,Vaccinia mCherry,HCV inhibitor,Vaccinia Venus,HCMV inh
c1ccc(Cn2nnc3c(N4CCc5ccccc5C4)ncnc32)cc1,-9%,-17%,-21%,-24%,-12%,-6
CCOC(=O)c1cnc(SCc2ccc(Cl)c(Cl)c2)nc1N1CC1,?,·,?,11µM*,?,23
CN(C(=O)C(C)(C)C)c1ccc(OCC(=O)N2CCc3ccccc3C2)cc1,?,2%,i,?,-3%,-82*
O=C(C1CCN(S(=O)(=O)c2ccc3ccccc3c2)CC1)N1CCN(c2ncccn2)CC1,28µM*,-23%,-5%,?,-3%,-32
CCOC(=O)c1ccc(N=c2sc(C(=O)OC)cc(=O)n2CCCN2CCOCC2)cc1,16µM*,-6%,-2%,?,15%,79
O=C(O)CCNC(=O)/C(=C\c1ccco1)NC(=O)c1ccco1,-4%,?,·,7%,·,-1
C=Cc1ccc(Cn2c(C(=O)O)c(CNCc3cc(OC)ccc3OC)c3ccc(C)cc32)cc1,0%,3%,-14%,·,-12%,-104*
CC(C)n1c(SCC(=O)Nc2nc3ccccc3s2)nc2c1c(=O)n(C)c(=O)n2C,22µM*,·,-23%,?,-12%,67
COCCn1c(SCC(=O)Nc2ncc(C)s2)nc2sc3c(c2c1=O)CCC3,·,-7%,·,2.2µM*,·,·
O=C(Nc1cccc(F)c1)N1CCC2(CC1)CCN(C(=O)c1cnccn1)CC2,-15%,·,·,·,·,·
CCc1c(C)sc(NC(=O)CN2CCN(C(=O)c3ccco3)CC2)c1C(=O)OC,?,?,-8%,11µM*,-18%,-15
COc1ccc(/C=C/C2=CCN(C)CC2)cc1,51%,32µM*,-1%,-6%,-13%,15
CCN(CC)CCn1c(=O)n(-c2ccc(Cl)cc2)c(=O)c2c3c(sc21)CN(C)CC3,2%,?,·,4µM*,·,-15
O=C(O)c1ccc(O)c2ncccc12,50%,-10%,·,·,·,54
O=C(NCc1cccnc1)c1cccc(Cl)c1,-1%,5%,·,14%,-22%,-61*
O=C(NCc1ccco1)C1CCN(S(=O)(=O)c2cccc3cccnc23)CC1,-4%,0%,i,6%,-13%,-22
O=C(O)C1CC1C(=O)Nc1nc2c(Cl)cccc2s1 (configuration not stated),-10%,-3%,·,12%,·,26
COC(=O)C1C(c2ccc(Br)cc2)Nc2nnc(C(F)(F)F)n2C1(C)O (configuration not stated),-10%,-29%,-7%,7%,-19%,6
COc1ccc(Cn2c(=O)[nH]c3cc(C(=O)N4CCN(c5cccc(OC)c5)CC4)ccc3c2=O)cc1,?,34%,-17%,·,-7%,-9
COc1ccc(CN=CC2=C(O)CC(C)(C)CC2=O)cc1,38%,0%,·,3%,·,33
